Laboratory results from PubChem BioAssay AID1745848 (National Center for Advancing Translational Sciences (NCATS), 2022).
In all, about 2,100 compounds went through this assay and about 940 (45%) were called active. Roughly 48% stayed inconclusive and do not appear here. Calls come from the whole dose curve; as a rule, active = well fitted inhibition curve with a large enough effect; inconclusive = small, poorly fitted or top-dose-only effect; inactive = no such curve, though single readings can be large or run the other way. The set was probably picked from earlier hits. The list shows a part of the results.

assay: Confirmatory qHTS for Inhibitors of ATXN expression; settings: ATXN2-luciferase reporter cells, luminescence, 24 h; series mostly up to 57.5 µM; note: nearly all actives have a fitted effect of over 65% in size;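 for activity change, negative = inhibition: 0% = DMSO vehicle wells and -100% = medium-only wells without cells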
From the text: PI: Daniel Scoles Ph.D. University of Utah School of Medicine, Salt Lake City, Utah MLPCN Grant: NS073009 Spinocerebellar ataxia type 2 (SCA2) is a multisystem neurodegenerative disease caused by a dominantly acting mutation leading to expansion of a polyQ domain in the ataxin-2 protein (ATXN2). SCA2 patients develop progressive ataxia and later lose function in other neuronal systems. Prominent parkinsonian signs develop in some patients. Like many neurodegenerative disorders, no symptomatic or disease-modifying treatments are known. The primary objective of the proposed research is to identify compounds inhibiting ATXN2 expression and to test them for efficacy in SCA2 mouse models. We have developed a cell-based assay paired with an in vivo mouse model using identical luciferase expression constructs. This approach takes advantage of an ATXN2-luciferase transgene, with the luciferase gene flanked by the upstream and downstream portions of the ATXN2 gene. Here we describe a 5-7 dose quantitative high thoroughput screen (qHTS) for compounds lowering ATXN2 expression. We screened the NIH Molecular Libraries Small Molecule Repository (MLSMR) and NCGC's mechanistically annotated (MIPE) and drug repurposing (NPC) collections of compounds for lowering expression of an ATXN2-luciferase reporter in HEK-293 cells. The assay is a multiplexed cell viability assay to ensure target reduction in the absence of cytotoxicity. Secondary qHTS assays included a CMV-luciferase reporter expressed in HEK-293 cells as well as a biochemical assay using recombinant luciferase to detect inhibitors of the reporter enzyme. Compounds that inhibit ATXN2 expression but is not cytotoxic were selected for confirmatory and secondary screens.
PROTOCOL TABLE (as described by Inglese J, Shamu CE and Guy RK. 2007) SEQUENCE No. (e.g., 1, 2, 3, etc.); PARAMETER (e.g., Cells, Incubation, Reagent, etc.); VALUE; DESCRIPTION. 1; Cells; 4 uL; white, solid bottom, 1536-well Greiner assay plate. 2; Incubation; 2 hr; 37 degree C in 5% humidified CO2. 3; Compounds; 23 nL; Kalypsis pintool (Wako USA) equipped with a 1536-well pin head. 4; Incubation; 24 hr; 37 degree C in 5% humidified CO2. 5; Reagent; 1 uL; Gly-Phe-7-Amino-4-trifluoromethylcoumarin. 6; Incubation; 30 min; 37 degree C in 5% humidified CO2. 7; Detection; Fluorescence; ViewLux plate reader (PerkinElmer). 8; Reagent; 3 uL; SteadyGlo luciferase solution (Promega). 9; Incubation; 5 min; room temperature. 10; Detection; Luminescence; ViewLux plate reader (PerkinElmer). NOTES (numbers refer to Sequence numbers above) 1. […] expressing ATXN2-luciferase reporter were suspended in phenol-red free DMEM and dispensed in assay plates using a Multidrop Combi dispenser (Thermo Fisher Scientific). Wells containing medium only were plated on each plate, and values were used to normalize (100% inhibition) in the luciferase and CellTiter-Fluor assays. 2. Assay plates were incubated. Evaporation was prevented by covering assay plates with metal lids containing holes to allow gas diffusion. 3. Compounds were added in a dose response manner with the final concentrations of 57, 11.4, 2.28, 0.46, 0.091, 0.018, 0.0037 uM. Vehicle-only plates, with DMSO being pin-transferred to columns 5-48, were inserted uniformly at the beginning and the end of each library to monitor and record any shifts in assay performance. 5. 125 uM Gly-Phe-7-Amino-4-trifluoromethylcoumarin (MP Biomedicals) working concentration was used at a final concentration of 25 uM. 7. To assess cell viability; the assay plates were read using the ViewLux high-throughput CCD imager (PerkinElmer), wherein single end-point fluorescence measurement was acquired (excitation 405/10; emission 540/25 nm). 8. Detection reagent SteadyGlo Luciferase (Promega) was added to the assay plate. 10. Luminescence is then measured on the ViewLux imager equipped with a clear emission filter using a 2 sec exposure. […]
Potency is the fitted concentration of half-maximal effect.

Compound	Potency	activity change, negative = inhibition
CCC(C)(O)C(=O)OC1C(=O)OC2CC3C(C)=CC(=O)C(O)C3(C)C3C4(O)OCC23C1C(C)C4O (centres undefined)	0.251 µM (active)	–
c1ccc2sc(N3CCNCC3)nc2c1	inactive	–
CC12CCC(O)CC1CCC1C2CCC2(C)C(C3=CC(=O)OC3)C(O)CC12O (centres undefined)	3.16 µM (active)	–
NC(=O)c1c(Br)n(C2OC(CO)C(O)C2O)c2ncnc(N)c12 (centres undefined)	1.58 µM (active)	–
O=C1NC(=O)N(CCc2ccc(F)cc2)C(=O)/C1=C/C=C/c1ccccc1	7.94 µM (active)	–
O=C(NN=Cc1ccc(N(CCCl)CCCl)cc1)c1cc(=O)[nH]c(=O)[nH]1	3.16 µM (active)	–
C[C@H]1CCC[C@@H](O)CCC/C=C/c2cc(O)cc(O)c2C(=O)O1	1.41 µM (active)	–
COC(=O)c1nc(-c2ccc3c(n2)C(=O)C(N)=C(OC)C3=O)c(N)c(-c2ccc(OC)c(OC)c2O)c1C	14.1 µM (active)	–
COc1cc2c(cc1OC)-c1c3c(cc4c1[C@@H](C2)N(C)CC4)OCO3	1.12 µM (active)	–
CC12CCC3C(CCC4(O)CC(O)CCC34C=NO)C1(O)CCC2C1=COC(=O)C1 (centres undefined)	0.282 µM (active)	–
Clc1ccc2[nH]c3c(c2c1)CCNC3	3.16 µM (active)	–
CNC(=O)Nc1ccc(C(=O)N/N=C\C23CC[C@@H](O)CC2(O)CC[C@@H]2[C@@H]3CCC3(C)C(C4=CC(=O)OC4)CCC23O)cc1 (some centres undefined)	25.1 µM (active)	–
O=c1[nH]c2ccccc2n1C1CCN(C(c2cc3ccccc3o2)c2nnnn2-c2ccc3c(c2)OCCO3)CC1 (centres undefined)	3.16 µM (active)	–
C[C@H]1CCC[C@H](O)CCCCCc2cc(O)cc(O)c2C(=O)O1	3.16 µM (active)	–
COC1C(O)C(C)OC(OC2C(Oc3cccc4c(O)c5c(=O)oc6ccc(C)c7c(=O)oc(c34)c5c67)OC(C)C(O)C2O)C1O (centres undefined)	–	-5.87% [at 11.5 µM] (inactive)
C[C@H]1C[C@@H](C)C(=O)[C@@H]([C@H](O)CC2CC(=O)NC(=O)C2)C1	0.178 µM (active)	–
COC(=O)C(O)(c1ccc(NC(=S)NC(=O)c2ccc(Cl)cc2Cl)c(C)c1)C(F)(F)F (centres undefined)	–	-8.26% [at 11.5 µM] (inactive)

Compound	Potency	activity change, negative = inhibition
COc1ccc(CCNCc2ccc(F)cc2)cc1OC	–	-6.67% [at 11.5 µM] (inactive)
COc1ccc(O)c2c(=O)c3c(OC)cc4c(c3oc12)C1C=COC1O4 (centres undefined)	2 µM (active)	–
CC12CCC(O)CC1CCC1C2CCC2(C)C(C3=CC(=O)OC3)CCC12O (centres undefined)	0.398 µM (active)	–
O=C(CSC1c2ccccc2-c2ccccc21)N/N=C/c1ccccc1O	3.16 µM (active)	–
NC(Cc1ccc(Cl)cc1)c1csc(Nc2ccccn2)n1 (centres undefined)	22.4 µM (active)	–
C[C@]12CC[C@H](O)C[C@H]1CC[C@@H]1[C@@H]2CC[C@]2(C)[C@@H](C3=CC(=O)OC3)CC[C@]12O	0.282 µM (active)	–
Cc1ccc(N2C(=O)NC(=O)/C(=C/C=C/c3ccco3)C2=O)cc1	2.82 µM (active)	–
CCCCN=C[C@]12CCC(O)CC1(O)CCC1[C@@H]2CC[C@]2(C)[C@H](C3C=CC(=O)O3)CCC12O (some centres undefined)	0.631 µM (active)	–
CC[C@@]1(O)C(=O)OCc2c1cc1n(c2=O)Cc2cc3c(NC(=O)CN)cccc3nc2-1	0.112 µM (active)	–
COc1cccc(C(c2nnnn2-c2ccc3c(c2)OCCO3)N2CCC(n3c(=O)[nH]c4ccccc43)CC2)c1OC (centres undefined)	3.55 µM (active)	–
COc1ccc(C[C@H]2NC[C@H](O)[C@H]2OC(C)=O)cc1	0.0282 µM (active)	–
Cc1cc(N(CCCl)CCCl)ccc1C=NNC(=O)c1cccnc1	1.58 µM (active)	–
CC(=O)OC1CC2(O)C3CCC4CC(O)CCC4(C)C3CCC2(C)C1C1=CC(=O)OC1 (centres undefined)	0.316 µM (active)	–
COc1cccc2c1C(=O)c1c(O)c3c(c(O)c1C2=O)CC(O)(C(C)=NO)CC3OC1CC(N)C(O)C(C)O1 (centres undefined)	0.708 µM (active)	–
Cc1ccc(/C=C2\C(=O)NC(=S)N(c3ccccc3F)C2=O)s1	3.16 µM (active)	–
N#Cc1ncc(N=Cc2ccc(N(CCCl)CCCl)cc2)s1	2 µM (active)	–
CC(=O)OC1(C)CC(C)C(=O)C(C(O)CC2CC(=O)NC(=O)C2)C1 (centres undefined)	0.01 µM (active)	–
